# Compound activity as filed in PubChem BioAssay.
# Compounds with a hit are over-represented: about 19% of the library has one in this group of screens.
# DT40 TDP1 no CPT: qHTS for Inhibitors of human tyrosyl-DNA phosphodiesterase 1 (TDP1): qHTS in cells in absence of CPT. DT40 Tdp1-/- hTDP1 cells, no CPT, ATP luminescence, 48 h. 420,000 tested, 15% active. Potency, µM (series often up to 46.2 µM), for the others: at the top dose activity change, negative = growth inhibition, usual class: inhibitors. AID 686978, 2013; note: nearly all actives have a fitted effect of over 55% in size
#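 Readout: luminescence from CellTiter-Glo after 30 min in the dark at RT. Cells: DT40 Tdp1-/- with stable hTDP1, 400/well. Exposure: compounds alone, ≥48 hr, 37 °C.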
# HT1080 IDH1KD tx: HT-1080 IDH1 knockdown cell toxicity (counter line). 360,000 tested, 2% active. AID 686971. Potency, µM (highest dose often 46.1 µM), for the others: at the highest dose activity, negative = toxicity, most hits filed as cytotoxic. HT-1080 IDH1 knockdown viability, ATP luminescence, 48 h;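 note: 0% = DMSO wells and -100% = cell-free medium wells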
#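 Luminescent ATP read-out (CellTiter-Glo, 10 min at room temperature) after 48 h compound exposure at 37 °C gave viability of IDH1-knockdown HT-1080 cells. Activity was normalised to DMSO and cell-free wells, then fitted as concentration-response curves.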
# HT1080-NT tox: kills 2HG-producing HT-1080-NT fibrosarcoma cells. HT-1080-NT fibrosarcoma viability, CellTiter-Glo ATP luminescence, 48 h. Potency, µM (top dose mostly 46.1 µM), for inactives: at the top dose activity, negative = less viability, hits mostly cytotoxic. 360,000 tested, 1.6% active. AID 686970;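 note: NT is the 2HG producing partner of a matched IDH1 knockdown line; 0% = DMSO-treated cells and -100% = media-only wells without cells; nearly all actives have a fitted effect of over 55% in size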
#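 A 48-hour cytotoxicity screen used HT-1080-NT cells plated 2 hours before compound delivery. ATP-based CellTiter-Glo luminescence measured viability, normalized to DMSO and no-cell controls.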
# KB-V1 MDR tox: KB-V1 MDR subline cytotoxicity | Potency, µM (series often up to 46.1 µM), actives largely listed as cytotoxic | KB-V1 MDR cells viability, CellTiter-Glo, 72 h | AID 1347076 | 400,000 tested, 3.4% active; note: nearly all actives have a fitted effect of over 60% in size
#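 KB-V1 cells (P-gp-expressing MDR subline of KB-3-1) in phenol-red-free DMEM with 10% FBS were exposed to library compounds over a concentration series for 72 h at 37 degrees C. Viability read by CellTiter-Glo luminescence; concentration-effect curves fitted after normalization.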
# DT40 TDP1 CPT: DT40-hTDP1 cell growth loss with CPT. 420,000 tested, 12% active. Potency, µM (series often up to 46.2 µM), inactives show at the highest dose activity change, negative = growth inhibition, actives largely listed as inhibitors. chicken DT40 Tdp1-/-;hTDP1 cells + 20 nM CPT, ATP luminescence, 48 h; note: nearly all actives have a fitted effect of over 55% in size
#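 Cell growth measured by CellTiter-Glo luminescence after a minimum 48 h, 37 C compound exposure with 20 nM CPT in Tdp1-knockout DT40 cells stably expressing hTDP1, seeded 400/well; qHTS titration format.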
# KB-3-1 tox: kills parental KB-3-1 adenocarcinoma cells | Potency, µM (top dose mostly 46.1 µM), most hits filed as cytotoxic | KB-3-1 viability, CellTiter-Glo ATP luminescence, 72 h | AID 1347075 | 400,000 tested, 1.4% active; note: nearly all actives have a fitted effect of over 60% in size
#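 Multi-concentration cytotoxicity screen in KB-3-1 cells grown in DMEM lacking phenol red with 10% FBS. After 72 h at 37 °C with compound, ATP-dependent luminescence was recorded.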
# * = called active by the depositor; i = inactive; ? = inconclusive; . = no result given; [ ] = remark or other dose. Calls come from the whole dose curve; as a rule, active = well fitted curve in the direction sought with a large enough effect; inconclusive = small, poorly fitted or top-dose-only effect, or another doubt; inactive = no such curve, though single readings can be large; an effect the other way counts as inactive or inconclusive. Unless noted, % is set by controls: 0 for no effect and ±100 for the full control effect; potency is the fitted concentration of half-maximal effect.
SMILES,DT40 TDP1 no CPT,HT1080 IDH1KD tx,HT1080-NT tox,KB-V1 MDR tox,DT40 TDP1 CPT,KB-3-1 tox
O=C(O)/C=C/C(=O)Nc1ccccc1-c1ccccc1,10µM*,-2%[9.24 µM],-4%,i,8.2µM*,i
COc1cc(Cl)c(C)cc1NC(=O)Cc1ccc(OC)c(OC)c1,15µM*,-12%,-19%,?,-28%,i
CC(C)OCCCNC(=O)c1cn(C)c2ccc(S(=O)(=O)N(C)C3CCCCC3)cc2c1=O,-26%,5%,7%,i,-10%,i
C#CCNC(=O)C1=C[C@H](c2ccc(Br)cc2)[C@@H](CCCO)[C@H](OCC)O1,13µM*,0%,9%,i,?,i
O=C(Cn1nc(C(F)F)cc1C(F)F)NNC(=S)Nc1ccc([N+](=O)[O-])cc1,23%,1%,-16%,i,18%,i
Cc1cc2c(cc1C)N[C@]1(C[C@H]3CCCC(=O)N4CC[C@@H](C1)[C@@H]34)C(=NCc1ccccc1)N2,11µM*,.,.,i,11µM*,i
O=C(O)c1ccc(Oc2ccc(C(F)(F)F)cn2)cc1,-9%,9%,15%,i,5%,i
CC(NC(=O)CN(c1cccc(C(F)(F)F)c1)S(=O)(=O)c1ccc(Cl)c([N+](=O)[O-])c1)c1ccccc1 (configuration not stated),9.2µM*,18µM*,23µM*,?,4.6µM*,?
COc1cccc(NC(=O)c2sc3nc(C)c(C(=O)Nc4ccc(C)cc4C)c(-c4ccc(Br)cc4)c3c2N)c1,-30%,.,.,i,?,i
CN(Cc1cn(Cc2ccccc2)nc1-c1ccc2c(c1)OCO2)Cc1nccn1C,?,-13%,-4%,i,?,i
COc1cccc(NC(=O)c2ccc(C(=O)c3ccccc3)o2)c1,18µM*,-26%,-19%,i,?,i
Cc1nn(C)cc1CN(C)C(=O)c1nn2c(c1Br)NC(c1cccs1)CC2C(F)(F)F (configuration not stated),15µM*,-16%,-17%,i,?,i
Cn1cccc1/C=N\NC(=O)Cc1ccc(Br)c2ccccc12,10µM*,0%,-10%,i,15µM*,i
Cc1cccc(C)c1NC(=O)CCCSc1nc2ccccc2s1,?,1%,0%,i,?,i
C[C@H](NC(=O)c1ncn(C)c1C(=O)N[C@@H](C)c1ccccc1)c1ccccc1,-30%,7%,8%,i,-28%,i
CC1=NN(C(=S)Nc2ccccc2)C(C)(C)C1,-9%,8%,0%,i,0%,i
Cc1cc(C(=O)N/N=C/c2ccco2)c2ccccc2n1,?,-24%,-15%,i,?,i
CC(=O)c1ccccc1NS(=O)(=O)c1c(C)nn(-c2ccccc2)c1C,?,-17%,-10%,9.2µM*,?,i
CC(=O)Nc1ccccc1OCCCN1CCC(C(O)(c2ccccc2)c2ccccc2)CC1,?,?,?,?,?,i
CCOC(=O)c1cc(-c2csc(Nc3ccccc3Cl)n2)on1,-6%,-1%,-2%,i,0%,i
Cc1ccc(S(=O)(=O)c2cc3c(=O)n4ccccc4nc3n(Cc3ccco3)c2=N)cc1,?,?,?,8.2µM*,?,i
CCC(=O)c1ccc(N2CCN(C(=O)c3ccccc3F)CC2)c(F)c1,21µM*,-1%,-2%,i,10µM*,i
CC(C)c1ccc(C2N3CC4(C)CN2CC(c2ccccc2)(C3)C4=O)cc1 (configuration not stated),18µM*,.,.,i,?,i
Cc1cccc(N(C(=O)c2nsc(Cl)c2Cl)C(C(=O)NC2CCCC2)c2ccc(O)cc2)c1 (configuration not stated),-1%,10%,8%,i,17%,i
Cc1ccccc1S(=O)(=O)N1C[C@H]2CON(C)[C@H]2C[C@H]1c1cccc(-c2ccc(C#N)cc2)c1,?,-12%,0%,i,21µM*,i
SMILES,DT40 TDP1 no CPT,HT1080 IDH1KD tx,HT1080-NT tox,KB-V1 MDR tox,DT40 TDP1 CPT,KB-3-1 tox
CCN(CC)S(=O)(=O)c1cccc(-c2nnc(SCC(=O)c3cc(C)n(C4CC4)c3C)o2)c1,16µM*,4%,9%,i,?,i
COc1ccc(C(=O)OCC(=O)NC2CC2)cc1,2%,15%,5%,i,-1%,i
Cc1onc(-c2ccccc2)c1C(=O)N1CCCN(C(=O)c2c(-c3ccccc3)noc2C)CC1,-29%,6%,-7%,?,-23%,i
C(=N\c1nccs1)/Nc1nccs1,-17%,5%,12%,i,-13%,i
Cc1ccccc1NC(=O)CN1CCC(C(=O)c2ccc3c(c2)OCCO3)CC1,18µM*,-3%,-7%,?,?,i
CCCCCc1cc(=O)oc2c(C(CCN(CC)CC)c3ccc(OC)cc3)c(OC)cc(OC)c12 (configuration not stated),?,-21%,?,?,15µM*,?
Clc1ccc(Cn2c(/C=C/c3ccco3)nc3ccccc32)cc1,?,?,?,i,?,i
COc1cc2nc(NC(=O)c3ccc(S(=O)(=O)N4CCCC4)cc3)sc2cc1OC,-15%,.,.,i,-13%,i
COc1ccc(S(=O)(=O)NCCc2cn3ccsc3n2)cc1,-4%,.,.,.,4%,.
CC1(C)CC2CC(C)(CN2C(=S)Nc2ccccc2)C1 (configuration not stated),?,10%,4%,?,?,i
O=C1C=CC(=O)N1CCCCCCCCCCN1C(=O)C=CC1=O,1.3µM*,?,?,i,0.58µM*,?
Cc1ccc(S(=O)(=O)NCC(=O)N(c2ccccc2)C(C(=O)NCc2ccccc2)c2ccco2)cc1 (configuration not stated),18µM*,-4%,-2%,2.3µM*,?,i
